Results published in PubChem BioAssay (Tox21).
Values joined by “and” are separate entries in the source; they are usually repeats but may differ in a detail not shown here. Identical values can stand only once. Inconclusive results are not listed. A call without a number means that no potency is given here. Some compounds were tested as several samples or in several runs, with calls that do not always agree. Active and inactive are the calls of the source. Unless noted, calls come from the whole dose curve; as a rule, active = well fitted curve in the direction sought with a large enough effect in the repeat runs; inconclusive = weak or mixed curves; inactive = no such curve, though single readings can be large; an effect the other way counts as inactive or inconclusive.

Experiments:
[1] = target: Estrogen receptor (Homo sapiens) (UniProt P03372); experiment: qHTS assay to identify small molecule antagonists of the estrogen receptor alpha (ER-alpha) signaling pathway using the BG1 cell line in the presence of 0.1 nM 17-beta-estradiol (AID 1259244); note: nearly all actives have a fitted effect of over 50% in size
Estrogen receptor (Homo sapiens), sequence (P03372 whole entry, looked up): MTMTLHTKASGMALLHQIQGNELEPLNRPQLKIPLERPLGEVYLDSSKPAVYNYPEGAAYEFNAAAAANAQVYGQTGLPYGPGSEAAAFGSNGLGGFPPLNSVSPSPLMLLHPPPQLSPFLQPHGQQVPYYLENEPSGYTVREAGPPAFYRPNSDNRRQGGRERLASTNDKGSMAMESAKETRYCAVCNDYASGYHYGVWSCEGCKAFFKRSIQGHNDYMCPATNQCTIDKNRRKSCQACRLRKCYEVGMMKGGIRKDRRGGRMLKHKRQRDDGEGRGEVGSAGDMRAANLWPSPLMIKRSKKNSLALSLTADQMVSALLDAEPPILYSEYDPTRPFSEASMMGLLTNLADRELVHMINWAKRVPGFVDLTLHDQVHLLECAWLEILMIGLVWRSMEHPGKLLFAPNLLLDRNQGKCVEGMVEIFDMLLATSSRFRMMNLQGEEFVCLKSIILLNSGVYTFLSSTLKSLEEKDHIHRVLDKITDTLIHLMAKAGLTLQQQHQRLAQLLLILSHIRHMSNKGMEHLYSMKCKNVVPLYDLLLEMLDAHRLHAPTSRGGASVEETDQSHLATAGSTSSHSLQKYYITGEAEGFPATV
In short: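 VM7Luc4E2; 4xERE-luciferase; 0.1 nM E2 final; 22 h co-incubation, 37C; ONE-Glo luminescence after 30 min at room temperature.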

[2] = qHTS assay to identify small molecule HDAC inhibitors (AID 1259364); note: potency is the fitted concentration of half-maximal effect;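 note: wild-type HCT-116 cells with endogenous class I/II HDAC activity; nearly all actives have a fitted effect of over 45% in size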; for activity change, negative = inhibition: top concentration of the series differs between compounds
In short: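 Relative class I and II HDAC activity is taken from the luminogenic signal in HCT-116 cells, with compound exposure 2 hr and reagent development 30 min at room temperature.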

[3] = qHTS assay to identify small molecule HDAC inhibitors - cell viability counter screen (AID 1259365); note: series mostly up to about 92 µM; nearly all actives have a fitted effect of over 50% in size
In short: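 Following a 2hr exposure of overnight-plated wild-type HCT-116 cells to DMSO-delivered compounds, CellTiter-Glo was added and luminescence recorded after 30min at room temperature.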

[4] = qHTS assay to identify small molecule agonists of the sonic hedgehog signaling (Shh) pathway - cell viability counter screen (AID 1259366); note: nearly all actives have a fitted effect of over 50% in size; note: potency is the fitted concentration of half-maximal effect
In short: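 After a 4hr attachment at 37C, NIH/3T3 cells bearing an integrated Gli1-driven luciferase reporter were dosed with compounds. Treatment lasted 24hr, with the final hour including CellTiter-Fluor for a fluorescence viability measurement.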

[5] = qHTS assay to identify small molecule antagonists of the sonic hedgehog signaling (Shh) pathway - cell viability counter screen (AID 1259367); note: nearly all actives have a fitted effect of over 55% in size; note: potency is the fitted concentration of half-maximal effect
In short: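 NIH/3T3-derived Gli1-Luc reporter cells, 2,000/well, plated 4 hr before compound addition, then stimulated with conditioned medium for 24 hr at 37C. Viability measured in the same wells by CellTiter-Fluor fluorescence, reagent added at 23 hr for 1 hr.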

[6] = qHTS assay to identify small molecule agonists of the sonic hedgehog signaling (Shh) pathway (AID 1259368; calls by dose curve;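 note: NIH/3T3-derived 3T3Gli1-Luc cells carrying a stable Gli1-driven firefly luciferase reporter; series mostly up to about 92 µM; nearly all actives have a fitted effect of over 15% in size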)
In short: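 Mouse fibroblast (NIH/3T3) reporter cells with stably integrated Gli1-Luc were treated 24 hr with compound; firefly luciferase luminescence served as the read-out.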

[7] = qHTS assay to identify small molecule antagonists of the sonic hedgehog signaling (Shh) pathway (AID 1259369; calls by dose curve; note: nearly all actives have a fitted effect of over 45% in size; note: potency is the fitted concentration of half-maximal effect)
In short: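 Conditioned medium drives Shh signalling in 3T3Gli1-Luc cells; compounds in DMSO co-applied, 24hr at 37 C, then luciferase luminescence.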

[8] = target: Estrogen receptor beta (Homo sapiens) (UniProt Q92731); experiment: qHTS assay to identify small molecule agonists of the estrogen receptor beta (ER-beta) signaling pathway (AID 1259377; active = well fitted activation curve with a large enough effect in the signal ratio in the repeat runs, not every such curve was filed as active; the % refers to the signal ratio; note: potency is the fitted concentration of half-maximal effect)
Estrogen receptor beta (Homo sapiens), sequence (Q92731 whole entry, looked up): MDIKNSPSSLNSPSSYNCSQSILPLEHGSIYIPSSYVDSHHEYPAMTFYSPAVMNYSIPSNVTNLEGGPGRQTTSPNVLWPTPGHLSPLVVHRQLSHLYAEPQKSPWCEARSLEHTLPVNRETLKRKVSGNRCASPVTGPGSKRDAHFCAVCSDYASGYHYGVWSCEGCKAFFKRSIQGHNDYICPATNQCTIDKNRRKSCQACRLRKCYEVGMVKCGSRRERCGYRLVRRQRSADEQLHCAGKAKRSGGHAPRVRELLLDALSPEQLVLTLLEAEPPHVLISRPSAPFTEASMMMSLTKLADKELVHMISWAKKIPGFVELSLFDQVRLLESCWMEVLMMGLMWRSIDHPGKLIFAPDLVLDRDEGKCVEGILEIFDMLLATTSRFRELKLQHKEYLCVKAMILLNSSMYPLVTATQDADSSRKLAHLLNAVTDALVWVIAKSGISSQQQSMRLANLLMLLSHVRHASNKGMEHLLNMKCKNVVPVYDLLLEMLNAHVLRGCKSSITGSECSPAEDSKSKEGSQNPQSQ
In short: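 In HEK293T cells bearing a UAS-beta-lactamase reporter under ER-beta control, DMSO-delivered compounds were incubated for 16 hr at 37C. Activity was detected as fluorescence 2 hours after LiveBLAzer B/G FRET substrate addition.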

[9] = qHTS assay to identify small molecule phospholipidosis (PLD) inducers (AID 1259344; active = well fitted curve in the direction sought with a large enough effect; an effect the other way counts as inactive or inconclusive; note: potency is the fitted concentration of half-maximal effect)
In short: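 HepG2 cells, 900/well, treated with compound plus LipidTOX Red for 24 h at 37 C; amiodarone positive and DMSO negative controls. Fixed with paraformaldehyde/Hoechst, then high-content imaging scored LipidTOX pit count and integrated intensity per well and per cell.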

For `CCCCC(CC)COC(=O)CCCCC(=O)OCc1ccccc1` (stereo not given), the Potency [1] was “inactive”, the Potency [2] was “inactive” and the Potency [3] was “inactive”. For the same molecule, the Potency [4] was “inactive”, the Potency [5] was “inactive” and the Potency [6] was “inactive”.
With `CC(=O)CC(=O)Nc1ccc(S(=O)(=O)O)cc1` the Potency [1] was “inactive”, the Potency [2] was “inactive” and the Potency [3] was “inactive”. For the same molecule, the Potency [4] was “inactive”, the Potency [5] was “inactive” and the Potency [6] was “inactive”. For the same molecule, the Potency [7] was “inactive” and the Potency [8] was “inactive”.
With `O=C(O)c1ccc2cc(C(=O)O)ccc2c1` the Potency [1] was “inactive”, the Potency [4] was “inactive” and the Potency [5] was “inactive”. The Potency [6] was “inactive” and the Potency [7] was “inactive”.
In the case of `CC(=O)[C@H]1CC[C@H]2[C@@H]3CCC4=CC(=O)CC[C@]4(C)[C@H]3CC[C@]12C`, the Potency [2] is reported as “inactive”, the Potency [3] is reported as “inactive” and the Potency [4] is reported as “inactive”. For the same molecule, the Potency [5] was “inactive” and the Potency [6] was “inactive”.
For `CCCC(=O)OC(C)(C)Cc1ccccc1`, the Potency [2] was “inactive”, the Potency [3] was “inactive” and the Potency [4] was “inactive”. For the same molecule, the Potency [5] was “inactive”, the Potency [6] was “inactive” and the Potency [7] was “inactive”.
In the case of `CC[N+](CC)(CC)CCOC(=O)C(C1CCCC1)C1CCCC1`, the PLD induction [9] is reported as 0.0817% [at 7.66 µM] (inactive), the Potency [2] is reported as “inactive” and the Potency [3] is reported as “inactive”. The Potency [4] was “inactive”, the Potency [5] was “inactive” and the Potency [6] was “inactive”.
In the case of `CCO[C@@H]1O[C@H](C(COCc2ccccc2)OCc2ccccc2)[C@H](OCc2ccccc2)[C@H]1O` (stereo not given in full), the Potency [9] is reported as “inactive”, the Potency [2] is reported as “inactive” and the Potency [3] is reported as “inactive”. For the same molecule, the Potency [5] was “inactive” and the Potency [6] was “inactive”.
In the case of `Cc1ccc(N/N=c2\c(=O)cc/c(=N\Nc3ccc(S(=O)(=O)O)cc3)c2=O)c(C)c1`, the Potency [2] is reported as 19.3 µM (active), the Potency [3] is reported as “inactive” and the Potency [4] is reported as 30.6 µM (active). The Potency [5] was 27.3 µM (active), the Potency [6] was “inactive” and the Potency [7] was “inactive”.
In the case of `C#C[C@]1(OC(C)=O)CC[C@H]2[C@@H]3CCC4=C[C@@H](OC(C)=O)CC[C@@H]4[C@H]3CC[C@@]21C`, the Potency [9] is reported as 10 µM (active), the Potency [2] is reported as “inactive” and the Potency [4] is reported as “inactive”. For the same molecule, the Potency [5] was “inactive” and the Potency [6] was “inactive”.
With `CCC(CC)C(C)CCOC(C)=O` (stereo not given) the Potency [2] was “inactive”, the Potency [3] was “inactive” and the Potency [4] was “inactive”. For the same molecule, the Potency [5] was “inactive”, the Potency [6] was “inactive” and the Potency [7] was “inactive”. For the same molecule, the Potency [8] was “inactive”.
With `O=C1C(c2[nH]c3ccc(S(=O)(=O)O)cc3c2O)=Nc2ccc(S(=O)(=O)O)cc21` the Potency [9] was “inactive”, the Potency [2] was 54.5 µM (active) and the Potency [4] was “inactive”. The Potency [5] was “inactive”, the Potency [6] was “inactive” and the Potency [7] was “inactive”.
With `Cc1nc(-c2ccc(Cl)cc2)oc1COC(C)(C)C(=O)O` the Potency [9] was “inactive”, the Potency [2] was “inactive” and the Potency [3] was “inactive”. The Potency [4] was “inactive”, the Potency [5] was “inactive” and the Potency [6] was “inactive”. For the same molecule, the Potency [7] was “inactive” and the Potency [8] was “inactive”.
In the case of `Cc1cc(-n2nc3ccc(Cl)cc3n2)c(O)c(C(C)(C)C)c1`, the Potency [9] is reported as “inactive”, the Potency [2] is reported as “inactive” and the Potency [3] is reported as “inactive”. The Potency [4] was “inactive”, the Potency [6] was “inactive” and the Potency [7] was “inactive”. For the same molecule, the Potency [8] was “inactive”.
With `Cc1nc2n(c(=O)c1CCN1CCC(c3noc4cc(F)ccc34)CC1)CCCC2` the Potency [9] was “inactive”, the Potency [2] was “inactive” and the Potency [3] was “inactive”. The Potency [4] was “inactive”, the Potency [5] was “inactive” and the Potency [6] was “inactive”.
With `COC(=O)C1=C(C)NC(C)=C(C(=O)OCCN2CCN(C(c3ccccc3)c3ccccc3)CC2)C1c1cccc([N+](=O)[O-])c1` (stereo not given) the Potency [9] was “inactive”, the Potency [2] was “inactive” and the Potency [3] was “inactive”. The Potency [4] was “inactive”, the Potency [5] was “inactive” and the Potency [6] was “inactive”. For the same molecule, the Potency [8] was “inactive”.
In the case of `CC(C)CCOC(=O)/C=C/c1ccccc1`, the Potency [1] is reported as “inactive”, the Potency [3] is reported as “inactive” and the Potency [4] is reported as “inactive”. For the same molecule, the Potency [5] was “inactive”, the Potency [6] was “inactive” and the Potency [7] was “inactive”.
In the case of `C[C@@H](O)[C@H](N)C(=O)O`, the Potency [9] is reported as “inactive”, the activity change, negative = inhibition [2] is reported as -3.34% [at 19 µM] (inactive) and the activity change, negative = cytotoxicity [3] is reported as -2.68% [at 19 µM] (inactive). The viability change, negative = cytotoxic [5] was 3.97% [at 19 µM] (inactive), the activity change [6] was 0.344% [at 18.9 µM, stronger effect = higher value] (inactive) and the activity change, negative = inhibition [7] was 10.6% [at 19 µM] (inactive).
In the case of `Nc1nc(N)nc(-c2cc(Cl)ccc2Cl)n1`, the Potency [9] is reported as “inactive”, the Potency [2] is reported as “inactive” and the Potency [4] is reported as “inactive”. The Potency [6] was “inactive” and the Potency [7] was “inactive”.
With `Oc1cc(Cl)cc(Cl)c1Cl` the Potency [2] was “inactive”, the Potency [3] was “inactive” and the Potency [4] was “inactive”. The Potency [5] was “inactive”, the Potency [6] was “inactive” and the Potency [7] was 31.4 µM (active). For the same molecule, the Potency [8] was “inactive”.
For `Cc1cc(C(C#N)c2ccc(Cl)cc2)c(Cl)cc1NC(=O)c1cc(I)cc(I)c1O` (stereo not given), the Potency [9] was “inactive”, the Potency [2] was “inactive” and the Potency [4] was “inactive”. The Potency [5] was “inactive”, the Potency [6] was “inactive” and the Potency [7] was 26.6 µM (active).
With `Cc1ccc(-c2ccccc2)cc1` the Potency [2] was “inactive”, the Potency [3] was “inactive” and the Potency [4] was “inactive”. For the same molecule, the Potency [5] was “inactive”, the Potency [6] was “inactive” and the Potency [7] was “inactive”. The Potency [8] was “inactive”.
With `Oc1ccccc1O` the Potency [2] was “inactive”, the Potency [3] was “inactive” and the Potency [4] was 9.81 µM (active) and 15.4 µM (active). For the same molecule, the Potency [5] was 6.19 µM (active) and 15.4 µM (active), the Potency [6] was “inactive” and the Potency [7] was 874 nM (active) and inactive. The Potency [8] was 22 µM (active) and 24.3 µM (active).
With `COc1cccc2c1C(=O)c1c(O)c3c(c(O)c1C2=O)C[C@@](O)(C(C)=O)C[C@@H]3O[C@H]1C[C@H](N)[C@H](O)[C@H](C)O1` the PLD induction [9] was -3.33% [at 7.66 µM] (inactive), the Potency [2] was “inactive” and the Potency [3] was “inactive”. The Potency [5] was 1.09 µM (active) and 1.88 µM (active) and the Potency [6] was “inactive”.
In the case of `O=C1CCc2ccc(OCCCCN3CCN(c4cccc(Cl)c4Cl)CC3)cc2N1`, the Potency [9] is reported as “inactive”, the Potency [2] is reported as “inactive” and the Potency [3] is reported as “inactive”. For the same molecule, the Potency [5] was “inactive”, the Potency [6] was “inactive” and the Potency [7] was 11.9 µM (active).
In the case of `C=CCCC(=O)/C=C/C1C(C)=CCCC1(C)C` (stereo not given), the Potency [2] is reported as “inactive”, the Potency [3] is reported as “inactive” and the Potency [4] is reported as “inactive”. For the same molecule, the Potency [5] was “inactive”, the Potency [6] was “inactive” and the Potency [7] was “inactive”. The Potency [8] was “inactive”.
With `CCC(C)n1ncn(-c2ccc(N3CCN(c4ccc(OC[C@H]5CO[C@](Cn6cncn6)(c6ccc(Cl)cc6Cl)O5)cc4)CC3)cc2)c1=O` (stereo not given in full) the Potency [2] was “inactive”, the Potency [3] was “inactive” and the Potency [4] was “inactive”. The Potency [5] was “inactive” and the Potency [6] was “inactive”.
With `CCCCOC(=O)CC` the Potency [2] was “inactive”, the Potency [3] was “inactive” and the Potency [4] was “inactive”. The Potency [5] was “inactive”, the Potency [6] was “inactive” and the Potency [7] was “inactive”. For the same molecule, the Potency [8] was “inactive”.
With `CCCCCCC1CCCC(=O)O1` (stereo not given) the Potency [2] was “inactive”, the Potency [3] was “inactive” and the Potency [4] was “inactive”. The Potency [5] was “inactive”, the Potency [6] was “inactive” and the Potency [7] was “inactive”.
With `OCC(F)(F)F` the Potency [2] was “inactive”, the Potency [3] was “inactive” and the Potency [4] was “inactive”. The Potency [5] was “inactive” and the Potency [6] was “inactive”.
With `CC(N=C(NC#N)Nc1ccncc1)C(C)(C)C` (stereo not given) the Potency [9] was “inactive”, the Potency [2] was “inactive” and the Potency [3] was “inactive”. The Potency [4] was “inactive”, the Potency [5] was “inactive” and the Potency [6] was “inactive”. For the same molecule, the Potency [7] was “inactive”.
